Experimental data as given in PubChem BioAssay AID720584 (National Center for Advancing Translational Sciences (NCATS), 2013).
Some of the results follow. Records with an inconclusive call do not appear. Active and inactive are the calls of the source. Calls follow the shape of the dose curve; as a rule, active = well fitted inhibition curve with a large enough effect; inconclusive = small, poorly fitted or top-dose-only effect; inactive = flat fitted curve, though single readings scatter.

Each compound was assayed on Trypanosoma brucei pyruvate kinase (TbPYK) (assay: qHTS of Trypanosoma Brucei Inhibitors: Orthogonal Assay for Cherry-picked Compounds). Conditions: recombinant TbPYK, ADP-Glo luminescence, 60 min; series mostly up to 76.9 µM; activity change, negative = inhibition: at the top concentration.
Source text: Members of the Trypanosomatidae family of parasitic protozoans cause a spectrum of diseases throughout the tropical and subtropical world. Sleeping sickness, caused by two subspecies of Trypanosoma brucei, is endemic to areas of sub-Saharan Africa, while Chagas' disease, a manifestation of Trypanosoma cruzi infection, is prevalent throughout Central and South America. In addition, many species of Leishmania are responsible for a range of cutaneous and visceral diseases, causing ulcers, destructive lesions and kalaazar, a lethal infection of the viscera. These diseases cause severe public health and economic burdens on populations that are often already caught in a tragic cycle of poverty, poor nutrition and disease. Collectively, parasites of the trypanosomatid family infect 30 million people worldwide (~500 million live in endemic areas), and account for ~130K deaths annually. Existing treatments have developed little in the past 50 years, and suffer from toxicity, poor efficacy and resistance; the goal of this project is to develop lead drugs that will be suitable for entry into pre-clinical trials. […] Glycolysis in axenically cultured T. cruzi, representing the intracellular pathogenic stage, is also essential for these parasites. {Engel, 1987} This project aims to discover and optimize selective inhibitors of the glycolytic enzyme pyruvate kinase (PYK) from Trypanosoma brucei, the parasite that causes sleeping sickness. […] Trypanosomatid PYKs show significant differences from their human counterparts including only 47-50% sequence identity and different allosteric and activation properties.{Callens, 1992} To this end, a qHTS was done against the MLSMR to discover inhibitors. To confirm activity of the cherrypicked compounds, an orthogonal assay was developed. While the primary qHTS provides a luminescence-based detection of TbPyK by measuring ATP production, the orthogonal assay will measure the amount of ADP substrate remaining. Decrease in activity signal indicative of inhibition of T. brucei proliferation is the desired outcome for this assay. NIH Molecular Libraries Probe Production Network [MLPCN] NIH Chemical Genomics Center [NCGC] Grant: MH095452 PI Name: Malcolm Walkinshaw, University of Edinburgh
Briefly, 2 uL of substrate/TbPYK buffer (all columns but column 4) are dispensed into Greiner white solid-bottom 1536-well assay plates. Column 4 gets just buffer without enzyme. Compounds are then transferred via Kalypsys pin tool equipped with 1536-pin array (10 nL slotted pins, V&P Scientific, San Diego, CA). Following addition of compound, 1 uL of ADP (130 uM final concentration, columns 1-48) is added to initiate the reaction. The plates are then incubated at room temperature for 60 minutes. ADP-Glo (Promega) reagent I is added (2.5 uL) and plates incubated for 10 minutes. ADP-Glo reagent II is then added (5 uL), followed by a 10 minute room temperature incubation, before being transferred to a ViewLux high-throughput CCD imager (PerkinElmer), wherein single end-point measurements of luminescence are acquired using a clear filter. All reagents are diluted in an assay buffer consisting of 50 mM TEA (pH 7.2), 100 mM KCl, 10 mM MgCl2, 0.05% BSA and 0.01% Tween-20.
% is scaled to controls: 0 for no effect and ±100 for the full control effect; potency is read from the fitted curve at half-maximal effect.
Also: nearly all actives have a fitted effect of over 75% in size.

Potency, active:
c1ccc(-c2nnc3n2NC(c2ccc4c(c2)OCO4)S3)cc1 (stereo unspecified) 0.141 µM, COCCNC(=O)Nc1ccc2nc(-c3ccco3)c(-c3ccco3)nc2c1 8.91 µM, Oc1c(CN2CCOCC2)ccc(CN2CCOCC2)c1O 7.08 µM, O=C(CN1CCN(c2ccc(O)cc2)CC1)Nc1cc(S(=O)(=O)N2CCOCC2)ccc1Cl 12.6 µM, O=C1C=CC(=O)N1c1ccc(N2CCCCC2)cc1 3.55 µM, Cc1cc(C#N)c(SCC(N)=O)nc1-c1ccc(F)cc1 5.01 µM, Cc1cc(C2=NNC(=Nc3ccc(S(=O)(=O)N4CCOCC4)cc3)SC2)c(C)n1CC1CCCO1 (stereo unspecified) 15.8 µM, O=C(CSc1nnc(-c2ccco2)n1CC1CCCO1)c1ccccc1 (stereo unspecified) 35.5 µM, COc1cc(C2CC(=O)N3CN(Cc4ccccc4)CSC3=C2C#N)ccc1OCc1ccccc1 (stereo unspecified) 0.447 µM, Cc1nc2ccc(S(=O)(=O)NCC(=O)O)cc2s1 11.2 µM, Cc1cccc(-n2c(N)c(C(=O)N3CCN(C)CC3)sc2=S)c1 5.01 µM, NC(=O)c1c(Nc2nc3c(F)cccc3s2)sc2c1CCCC2 8.91 µM, Cc1ccc(/C=C/C(=O)Nc2ccc([N+](=O)[O-])c(NC(=O)/C=C/c3ccc(C)o3)c2)o1 20 µM, O=C(Nc1ccc(S(=O)(=O)N2CCOCC2)cc1)c1ccc2ncsc2c1 15.8 µM, O=c1[nH]c2ccccc2n2c(-c3ccccc3)nnc12 0.1 µM, C=CCn1c(=S)[nH]c2scc(-c3ccco3)c2c1=O 17.8 µM, COC(=O)/C=C\C(=O)Nc1cccc([N+](=O)[O-])c1 17.8 µM, O=C(CCCCCn1c(=S)[nH]c2ccsc2c1=O)NC1CCCCC1 14.1 µM, O=C(CSc1ccc(-c2ccco2)nn1)Nc1cccc(F)c1 31.6 µM, Cc1ccc(C)c2c1cc(C)c1nnc(SCC(=O)Nc3cccc(C(=O)O)c3)n12 1 µM, CC(=O)N1CC[n+]2c(-c3ccc([N+](=O)[O-])cc3)csc21 1.78 µM, CN(c1ccccc1)S(=O)(=O)c1cccc(NC(=O)Cc2ccc(Cl)cc2)c1 12.6 µM, CSc1c(SCc2ccccc2)cnn(Cc2ccccc2)c1=O 14.1 µM, Cc1ccc(NC(=O)c2cc(-c3ccc(C)o3)nc3ccccc23)nc1 35.5 µM, N#Cc1c(N2CCCCC2)nc(N)c2c(N)nc(SCC(=O)O)cc12 35.5 µM

Activity change, negative = inhibition, inactive:
Cc1nonc1C(=O)N/N=C/c1ccc(O)cc1 13.7%, COc1ccc(Cc2nnc(NS(=O)(=O)Cc3ccccc3)s2)cc1 -11.1%, Cc1c(C)c(C)c(S(=O)(=O)N2CCC3(CC2)OCCO3)c(C)c1C -2.02%, COc1cccc(C(=O)c2cc3ccc(O)cc3oc2=O)c1 -2.74%, COc1cccc(C(=O)Nc2ccc(N3CCCC3)cc2)c1 -6.36%, O=C(COC(=O)c1ccccc1)c1ccc2c(c1)OCCO2 0.431%
